IDE exosite inh – displaces the probe from the exo-site of human IDE; z-score at 20 µM; P14735; 17,000 tested, 6.3% active; purified IDE, FL-6b probe fluorescence polarization; hits give low values; AID 1259349;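 active means z-score of -3 or lower, meaning strong loss of probe binding signal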;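 further: His-tagged human IDE residues 42-1019 made in E. coli with 30 nM FL-6b probe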
Target sequence (P14735 42-1019 limits assumed): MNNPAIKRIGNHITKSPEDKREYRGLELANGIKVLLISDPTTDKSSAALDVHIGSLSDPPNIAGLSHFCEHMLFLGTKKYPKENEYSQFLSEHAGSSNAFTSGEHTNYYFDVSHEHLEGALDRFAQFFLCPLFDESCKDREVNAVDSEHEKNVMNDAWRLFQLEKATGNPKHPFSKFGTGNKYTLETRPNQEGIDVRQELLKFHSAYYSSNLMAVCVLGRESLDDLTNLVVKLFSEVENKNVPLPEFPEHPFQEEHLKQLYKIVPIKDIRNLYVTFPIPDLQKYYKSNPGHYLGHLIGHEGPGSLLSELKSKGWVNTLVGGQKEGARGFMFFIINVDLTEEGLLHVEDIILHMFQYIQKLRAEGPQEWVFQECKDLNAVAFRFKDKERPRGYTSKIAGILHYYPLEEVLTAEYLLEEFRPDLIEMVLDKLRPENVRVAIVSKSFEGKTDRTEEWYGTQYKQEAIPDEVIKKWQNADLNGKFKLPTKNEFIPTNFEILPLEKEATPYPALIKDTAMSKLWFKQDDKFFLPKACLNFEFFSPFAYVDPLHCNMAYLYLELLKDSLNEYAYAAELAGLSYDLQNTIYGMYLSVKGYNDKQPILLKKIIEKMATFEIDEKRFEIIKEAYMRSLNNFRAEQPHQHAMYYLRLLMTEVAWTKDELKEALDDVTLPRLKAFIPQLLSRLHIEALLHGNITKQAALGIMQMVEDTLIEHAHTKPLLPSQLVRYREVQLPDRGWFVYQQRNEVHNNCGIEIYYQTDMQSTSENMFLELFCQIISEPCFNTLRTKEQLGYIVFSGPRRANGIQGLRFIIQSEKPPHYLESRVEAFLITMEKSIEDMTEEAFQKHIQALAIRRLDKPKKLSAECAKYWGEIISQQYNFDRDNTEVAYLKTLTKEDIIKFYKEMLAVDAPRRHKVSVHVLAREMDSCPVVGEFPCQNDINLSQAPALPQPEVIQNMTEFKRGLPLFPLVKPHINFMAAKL
Large screens that a line does not name were inactive. The full list was thinned out, with hits kept by preference.

COc1ccc2c3c([nH]c2c1)[C@H](CO)N(C(C)=O)CC31CCN(C(C)=O)CC1	none
CCCC#Cc1ccc([C@H]2[C@H](CO)N3CCCCN(S(C)(=O)=O)C[C@@H]23)cc1	none
CCNC(=O)[C@@H]1[C@@H](CO)[C@@H]2Cn3c(cccc3=O)[C@@H]2N1C(=O)CC1CC1	none
CC(=O)N1CCCCN2[C@H](CO)[C@@H](c3ccc(-c4cccc(C)c4)cc3)[C@@H]2C1	IDE exosite inh -3.5
COc1ccccc1-c1ccc([C@H]2[C@@H](CO)N(C(=O)C3CCOCC3)[C@H]2C#N)cc1	IDE exosite inh -8.3
C/C=C/c1ccc([C@@H]2[C@H](CO)N[C@H]2CNC(=O)c2ccccc2F)cc1	none
Cc1cccc(-c2ccc([C@H]3[C@H](CO)N4CCCCN(S(=O)(=O)c5cccs5)C[C@@H]34)cc2)c1	none
Cc1ccccc1-c1ccc([C@@H]2[C@H](CO)N3CCCCN(C(=O)CN4CCOCC4)C[C@@H]23)cc1	IDE exosite inh -14
N#Cc1cccc(-c2ccc(C3[C@@H]4CN(Cc5ccccc5)C[C@H]3N4)cc2)c1 (some centres not stated)	none
O=S(=O)(c1ccccc1F)N1CCCCN2[C@H](CO)[C@@H](c3ccc(-c4cccnc4)cc3)[C@@H]2C1	IDE exosite inh -7.7
O=C(Nc1ccccc1F)N1CC(=O)N2[C@H](CO)[C@H](c3ccc(C#CC4CCCC4)cc3)[C@H]2C1	none
O=C(c1ccncc1)N1CC2(C1)[C@@H](c1ccccc1)[C@@H](CO)N2CC1CC1	none
COc1ccccc1C#Cc1ccc([C@H]2[C@H]3CN(C(=O)C4CCC4)CCCCN3[C@H]2CO)cc1	IDE exosite inh -17.5
COc1ccc(C#Cc2ccc([C@@H]3[C@H]4CN(C(=O)c5ccccc5)CC(=O)N4[C@H]3CO)cc2)cc1	none
O=C(CC1CC1)N1CC(=O)N2[C@H](CO)[C@H](c3ccc(/C=C/c4ccccc4)cc3)[C@@H]2C1	none
CCS(=O)(=O)N1CC(=O)N2[C@H](CO)[C@H](c3ccc(-c4ccc(C)cc4)cc3)[C@@H]2C1	none
CS(=O)(=O)N1CCCCN2[C@H](CO)[C@H](c3ccc(C#Cc4ccccn4)cc3)[C@@H]2C1	none
CC(C)NC(=O)N1CCCCN2[C@H](CO)[C@@H](c3ccc(Br)cc3)[C@@H]2C1	none
O=C(c1ccccc1F)N1CC(=O)N2[C@H](C1)[C@H](c1ccc(C#Cc3ccccc3)cc1)[C@@H]2CO	IDE exosite inh -3.4
COCC(=O)N1[C@H](CO)[C@@H](c2ccccc2)C12CN(C(=O)c1ccccc1)C2	none
COc1cccc(NC(=O)N[C@@H]2CC[C@@H](CC(=O)N3CCN(C)CC3)O[C@H]2CO)c1	none
Cc1cccc(-c2ccc([C@@H]3[C@@H](CO)N4CCCCN(C(=O)c5ccc6c(c5)OCO6)C[C@H]34)cc2)c1	none
CC(C)NC(=O)N1CCCCN2[C@@H](CO)[C@@H](c3ccc(C#CC4CC4)cc3)[C@@H]2C1	none
COc1ccccc1-c1ccc([C@H]2[C@H]3CN(Cc4ccncc4)CCCCN3[C@H]2CO)cc1	IDE exosite inh -4.7
COc1cccc(-c2ccc([C@@H]3[C@H]4CN(C(=O)NC(C)C)CCCCN4[C@H]3CO)cc2)c1	IDE exosite inh -8
Cc1ccccc1S(=O)(=O)N1CCCCN2[C@H](C1)[C@@H](c1ccc(-c3cccnc3)cc1)[C@@H]2CO	IDE exosite inh -3.02
CCC(=O)N1CCCCN2[C@@H](CO)[C@H](c3ccc(-c4cccc(C#N)c4)cc3)[C@@H]2C1	none
COc1ccc([C@@H]2C/C=C\C[C@@H](c3cccc(Cl)c3)NC(=O)[C@@H](c3ccccc3)CC(=O)N2)c(OC)c1	none
COc1ccccc1-c1ccc([C@@H]2[C@H](CO)N3CCCCN(Cc4ccncc4)C[C@@H]23)cc1	IDE exosite inh -8.9
N#Cc1ccc(-c2ccc([C@H]3[C@@H](CO)N4C(=O)CN(C(=O)C5CCC5)C[C@@H]34)cc2)cc1	none
O=C(c1cnccn1)N1CC(=O)N2[C@H](CO)[C@H](c3ccc(-c4ccccc4)cc3)[C@@H]2C1	none
COc1cccc(C#Cc2ccc([C@H]3[C@H]4CN(S(=O)(=O)c5ccccc5C)CC(=O)N4[C@H]3CO)cc2)c1	none
CN(C)CC(=O)N1CCCCN2[C@H](C1)[C@@H](c1ccc(-c3cccc(C(=O)N(C)C)c3)cc1)[C@@H]2CO	none
COc1ccccc1CN1C[C@@H]2N[C@H](C1)C2c1ccc(-c2ccncc2)cc1 (some centres not stated)	none
COc1cccc(C#Cc2ccc([C@@H]3[C@@H](CO)N4C(=O)CN(C(=O)C5CC5)C[C@H]34)cc2)c1	none
COc1cccc(-c2ccc([C@H]3[C@@H](C#N)N(C(=O)c4ccccn4)[C@H]3CO)cc2)c1	IDE exosite inh -3.8
CO[C@@H]1CC[C@@H]2CCN(C)C(=O)[C@@H](C)CN(C)C(=O)c3cc(C#N)ccc3OC[C@@H]1O2	none
O=C(c1cnccn1)N1CC(=O)N2[C@@H](CO)[C@H](c3ccc(C#CCC4CCCC4)cc3)[C@@H]2C1	none
O=C(C[C@H]1C[C@@H]2c3cc(NC(=O)c4ccc5c(c4)OCO5)ccc3O[C@@H]2[C@H](CO)O1)NCCN1CCCCC1	none
CC(=O)NC[C@H]1[C@@H](c2ccc(-c3cccnc3)cc2)[C@@H](CO)N1C(=O)CC1CC1	none
CC(C)(O)C#Cc1ccc([C@@H]2[C@H]3CN(C(=O)c4ccncc4)CCCCN3[C@H]2CO)cc1	none
CN(C)C(=O)c1ccc(-c2ccc([C@@H]3[C@H](C#N)N(C(=O)C4CCCC4)[C@H]3CO)cc2)cc1	none
CN(C)C(=O)c1cccc(-c2ccc3c(c2)[C@H]2[C@H](CCN2C(=O)Cc2ccccc2)[C@@H](CO)N3)c1	none
CCC(=O)N1CC(=O)N2[C@H](C1)[C@H](c1ccc(C#CC3CCCCC3)cc1)[C@@H]2CO	none
CCC(=O)N1[C@H](CO)[C@H](c2ccc(-c3cccc(F)c3)cc2)[C@H]1CNC(C)=O	none
CO[C@H]1CN(C)C(=O)c2cc(NC(=O)Cc3ccccc3)ccc2OC[C@H](C)N(C(=O)c2ccccc2F)C[C@H]1C	none
Cc1ccccc1-c1ccc([C@H]2[C@@H](CO)N3CCCCN(C(=O)CN4CCOCC4)C[C@@H]23)cc1	none
O=C(C[C@@H]1C[C@H]2c3cc(NS(=O)(=O)c4ccc(F)cc4)ccc3O[C@H]2[C@H](CO)O1)N1CCc2ccccc2C1	none
O=C(c1ccc2c(c1)OCO2)N1CC(=O)N2[C@H](C1)[C@H](c1ccc(C#CC3CCCC3)cc1)[C@@H]2CO	none
O=C(Nc1ccccc1F)N1CCCCN2[C@H](CO)[C@@H](c3ccc(/C=C/c4ccccc4)cc3)[C@H]2C1	none
O=S(=O)(c1cccs1)N1CCCCN2[C@H](CO)[C@H](c3ccc(/C=C/c4ccccc4)cc3)[C@@H]2C1	none
CC[C@@H]1C/C=C\CCNC(=O)CCC(=O)N1	none
O=C(Nc1ccc2c(c1)[C@H]1C[C@H](CC(=O)N3CCOCC3)O[C@@H](CO)[C@H]1O2)Nc1ccccc1F	none
O=S(=O)(c1cccs1)N1CCCCN2[C@@H](CO)[C@@H](c3ccc(C4=CCCC4)cc3)[C@@H]2C1	none
Cn1cnc(S(=O)(=O)N2[C@@H]3CNC[C@H]2C3c2ccc(-c3ccccc3F)cc2)c1 (some centres not stated)	none
CO[C@@H](CN(C)C(=O)C1CCOCC1)[C@H](C)CN(C(=O)Nc1ccc(C(F)(F)F)cc1)[C@@H](C)CO	none
N#C[C@H]1[C@@H](c2ccc(-c3ccncc3)cc2)[C@@H](CO)N1C(=O)C1CCCCC1	none
COc1ccccc1-c1ccc([C@H]2[C@@H](CO)N3CCCCN(Cc4ccncc4)C[C@H]23)cc1	IDE exosite inh -8.9
COc1ccccc1C#Cc1ccc([C@@H]2[C@@H](CO)N3CCCCN(S(C)(=O)=O)C[C@H]23)cc1	IDE exosite inh -5.6

Source: PubChem
